Laboratory results reported in PubChem BioAssay (EPA / NIEHS).
Activity calls are given as the source filed them. How the source made its calls: active means hit-call score of the fitted dose curve at least 0.9, where 1 is the maximum; inactive means score below 0.9.

Test: ATG_PBREM_CIS: Attagene CIS-FACTORIAL HepG2 Assay for human Phenobarbital-responsive Enhancer Module (PBREM) (AID 2282955)
Conditions: HepG2 PBREM cis-reporter, Attagene multiplexed transcription; actives raise or lower the signal
Procedure: ATG_CIS is a cell-based, multiplexed-readout assay that uses HepG2, a human liver cell line, with measurements taken at 24 hours after chemical dosing in a 24-well plate.ATG_PBREM_CIS is one of 52 assay component(s) measured or calculated from the ATG_CIS assay. It is designed to make measurements of mRNA induction, a form of inducible reporter, as detected with fluorescence intensity signals by Reverse transcription polymerase chain reaction (RT-PCR) and Capillary electrophoresis technology.Data from the assay component ATG_PBREM_CIS was analyzed into 1 assay endpoint. This assay endpoint, ATG_PBREM_CIS, was analyzed with bidirectional fitting relative to DMSO as the negative control and baseline of activity. Using a type of inducible reporter, measures of mRNA for gain or loss-of-signal activity can be used to understand the reporter gene at the transcription factor-level as they relate to the gene NR1I3. Furthermore, this assay endpoint can be referred to as a primary readout, because this assay has produced multiple assay endpoints where this one serves a reporter gene function. To generalize the intended target to other relatable targets, this assay endpoint is annotated to the nuclear receptor intended target family, where the subfamily is non-steroidal.
Human liver HepG2 cells are transiently transfected with multiple reporter transcription units (MRTUs) in 6-well plates using FuGene 6 reagent (Roche; 3 ml FuGene/1 mg DNA). The MRTU constructs are regulated by a cis-regulating element (promoter). […] A major difference between the CIS and TRANS system is that in CIS activities of endogenous TFs are measured, whereas the TRANS assay evaluates changes in activities of exogenous, chimeric NR-Gal4 proteins. […] At the end of 24 hour incubation, total RNA was isolated using TriZol reagent (Invitrogen). The isolated RNA is then reverse-transcribed using oligo(dT) primer and Mo-MLV reverse transcriptase (Invitrogen) with DNAse I (Ambion) treatment for 30 min. The one-tenth of the produced cDNA was amplified by PCR using Taq DNA polymerase (Invitrogen) and two reporter sequence-specific primers. The PCR products were fluorescently labeled by primer extension with 6-arboxyfluorescein (6-FAM) 5'-labeled reporter sequence-specific primer (2 min at 95 C, 20 s at 68 C and 10 min at 72 C) and these products were digested with 5U of HpaI (New England Biolabs) for 2h at 37 C. The fragments were purified using Qiaquick PCR columns (Qiagen), analyzed on an ABI 3130xL genetic analyzer (Applied Biosystems) with peak positions identified by using a set of X-rhodamine (ROX)-labeled MapMarker1000 molecular weight standards (BioVentures). The raw capillary electrophoresis data was processed using Attagraph software (Attagene).

SMILES | outcome | AC50
COc1ccccc1NC(=O)CC(C)=O | inactive | 
CCOC(=O)CC(C)C | inactive | 
CCCCN(CCO)CCO | inactive | 
CC1COC(=O)O1 (stereo not given) | inactive | 
CC(=O)Oc1c(C)c(C)c2c(c1C)CC[C@@](C)(CCC[C@H](C)CCC[C@H](C)CCCC(C)C)O2 | inactive | 
CC(C)=CC(=O)O | inactive | 
CCCCCCCCSCc1cc(C)c(O)c(CSCCCCCCCC)c1 | inactive | 
CCCCC1CCCCC(=O)O1 (stereo not given) | inactive | 
CCCCCCCCCCCCN1CCOCC1 | inactive | 
C1CCCNCC1 | inactive | 
C[C@]12CC[C@@H]3c4ccc(O)cc4CC[C@H]3[C@@H]1CC[C@@H]2O | inactive | 
NC(=O)c1cnccn1 | inactive | 
COc1cc(OC)c2ccc(=O)oc2c1 | inactive | 
N#CCCNCCC#N | inactive | 
CCCc1ccc(O)cc1 | inactive | 
CCCCCC(=O)O[C@]1(C(C)=O)CC[C@H]2[C@@H]3CCC4=CC(=O)CC[C@]4(C)[C@H]3CC[C@@]21C | inactive | 
CCC(C)COC(=O)CC(C)C (stereo not given) | inactive | 
CCCCN(CCCC)CCCCCCN(CCCC)CCCC | inactive | 
CCC(C)C1CCCCC1=O (stereo not given) | inactive | 
CCCCCCCCCOS(=O)(=O)O | inactive | 

SMILES | outcome | AC50
C=CC(O)CCCCC (stereo not given) | inactive | 
CC(C)COC(=O)c1ccccc1O | inactive | 
O=C(c1ccc(OCCN2CCCCC2)cc1)c1c(-c2ccc(O)cc2)sc2cc(O)ccc12 | inactive | 
CC(=O)OC/C=C(C)/C=C/C=C(C)/C=C/C1=C(C)CCCC1(C)C | inactive | 
CC(=O)c1cccnc1 | inactive | 
COC(=O)c1cccc(C(=O)OC)c1 | inactive | 
Brc1cc(Br)cc(Br)c1 | inactive | 
CNC(=C[N+](=O)[O-])NCCSCc1ccc(CN(C)C)o1 | inactive | 
CC=CC(=O)C1=C(C)C=CCC1(C)C | inactive | 
CC(C)CCOC(=O)CC(C)C | inactive | 
C=COCC1CCC(COC=C)CC1 (stereo not given) | inactive | 
Nc1ccc(O)c(N)c1 | inactive | 
CCCCCCCCOS(=O)(=O)O | inactive | 
O=c1cc(-c2ccc(O)cc2)oc2cc(O)cc(O)c12 | inactive | 
C=C1CC[C@H]2O[C@]2(C)CC[C@@H]2[C@@H]1CC2(C)C | inactive | 
COc1ccc(N)c(C)c1 |  | 181 µM (active)
CCCCCCOC(C)=O | inactive | 
NCCN1CCNCC1 | inactive | 
CC12CCC(C1)C(C)(C)C2O (stereo not given) | inactive | 
C=CC(C)(CCC=C(C)C)OC(=O)CC (stereo not given) | inactive | 
